In all, about 340,000 compounds went through this assay and about 2,100 (0.62%) were called active.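 How the source made its calls: active means first-screen hits whose inhibition reached a set limit at any dose in the follow-up dose series; inconclusive means inhibition above the set first-screen limit but never retested; inactive means the rest.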 A selection follows. Results with a measured potency or affinity are listed apart.
The compounds below were run against Rac GTPase-activating protein 1 (Homo sapiens) (UniProt Q9H0H5) (assay: MgcRacGAP GTPase-activating activity inhibitors, confirmation, biochemical, ADP Hunter fluorescence, primary and confirmatory (AID 624330;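 further: fluorescence reports GDP produced by GAP-driven GTP hydrolysis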)). Conditions: MgcRacGAP-stimulated Rac1 GTP hydrolysis, at 30 µM, active compounds read high, GST-tagged Rac1 F28L mutant substrate.
Sequence of Rac GTPase-activating protein 1 (Homo sapiens) (Q9H0H5 whole entry, looked up): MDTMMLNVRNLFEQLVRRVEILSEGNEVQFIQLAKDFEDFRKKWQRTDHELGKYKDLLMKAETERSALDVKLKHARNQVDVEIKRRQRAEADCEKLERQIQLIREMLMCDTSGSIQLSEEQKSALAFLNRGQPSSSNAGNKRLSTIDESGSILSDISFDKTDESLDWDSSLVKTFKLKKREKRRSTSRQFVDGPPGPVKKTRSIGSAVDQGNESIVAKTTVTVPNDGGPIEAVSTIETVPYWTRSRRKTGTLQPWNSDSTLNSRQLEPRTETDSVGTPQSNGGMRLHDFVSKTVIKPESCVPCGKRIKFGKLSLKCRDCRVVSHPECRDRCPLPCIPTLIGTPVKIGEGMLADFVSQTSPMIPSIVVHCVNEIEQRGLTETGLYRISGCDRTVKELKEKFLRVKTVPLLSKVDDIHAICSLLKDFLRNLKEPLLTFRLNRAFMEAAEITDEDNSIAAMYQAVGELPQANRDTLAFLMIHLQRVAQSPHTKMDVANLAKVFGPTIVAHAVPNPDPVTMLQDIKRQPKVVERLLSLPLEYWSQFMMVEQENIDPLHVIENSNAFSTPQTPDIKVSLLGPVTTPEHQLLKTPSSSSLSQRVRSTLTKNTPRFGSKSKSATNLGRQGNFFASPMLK

inhibition, inactive:
CCN(CC1COc2ccccc2O1)C(=O)CN1C(=O)NC(C)(c2ccccc2)C1=O (stereo not given) 1.68%
NC(=O)c1ccc(NC(=O)COC(=O)c2cccc(Oc3ccccc3)c2)cc1 -3.55%
CCOCCCNC(=S)N1CCCN(c2nc3cc(C)ccc3cc2C#N)CC1 10.8%
CN(C)c1ccc(/C=N/NC(=O)CNC(=O)c2ccc3c(c2)OCCO3)cc1 14.6%
O=C(CNC(=O)c1ccc2c(c1)OCCO2)N/N=C/c1ccc(Cl)cc1 13.2%
COc1ccc(/C=N/NC(=O)CNC(=O)c2ccc3c(c2)OCCO3)cc1OC 12.1%
COc1ccc(/C=C(/NC(=O)c2ccccc2)C(=O)N/N=C/c2ccc3c(c2)OCO3)cc1OC 4.26%
COc1ccc(/C=N/NC(=O)c2ccc3c(c2)OCO3)cc1 7.95%
COc1cccc(/C=N/NC(=O)CNC(=O)c2ccc3c(c2)OCCO3)c1O 8.24%
O=C(N/N=C/c1ccc2c(c1)OCO2)c1ccc2c(c1)OCO2 9.83%
O=C(N/N=C/c1ccc2c(c1)OCO2)/C(=C/c1ccc2c(c1)OCO2)NC(=O)c1ccccc1 -2.17%
CCOC(=O)C(NC(=O)c1ccc(OC)cc1)(Nc1cc(C)on1)C(F)(F)F (stereo not given) 9.87%
Cc1ccccc1NC(=O)OCc1cccnc1Oc1ccc(Cl)cc1 10.3%
C/C(=N\NC(=O)c1cc(C)oc1C)c1ccc2c(c1)OCO2 6.44%
CN(C)CCCN(Cc1ccccc1)C(=S)Nc1cccc(C(F)(F)F)c1 3.49%
Cc1ccc2c(c1)NC(=O)C(CC(=O)Nc1ccc(CN3CCC(C)CC3)cc1)O2 (stereo not given) 4.76%
Cc1[nH]c(N=Nc2ccccc2)nc1N=Nc1ccccc1 8.63%
Cc1ccccc1OCC(=O)Nc1ccccc1N1CCC(C)CC1 4.53%
O=C(C[n+]1ccc(-c2ccccc2)cc1)Nc1ccc([N+](=O)[O-])cc1 8.73%
COC(=O)C1=C(C)N(Cc2ccccc2)C(=NCCCCO)N[C@H]1c1cccc(C(F)(F)F)c1 10.7%
CC1(C)NS(=O)(=O)Oc2ccccc21 15.4%
O=C(NC1=NCCS1)C1CC(=O)N(c2ccc(F)cc2)C1 (stereo not given) 3.19%
Cc1nc2c(ncn2-c2ccccc2)c(=O)n1NC(=O)CN1CCOCC1 6.81%
COc1cc(/C=C/C(=O)c2ccc3c(c2)OCO3)cc(OC)c1OC 9.6%
COc1ccc(/C=C/C(=O)c2ccc3c(c2)OCO3)cc1OC 0.8%

From PubChem BioAssay AID624330 (Southern Research Specialized Biocontainment Screening …, 2012)
